# Test results from PubChem BioAssay (Tox21).
# A number with no mark means an inactive call. Inconclusive results are not listed. Entries that show only a call come without a potency. Activity calls are given as the source filed them. Unless noted, calls come from the whole dose curve.
# Legend:
# [1] = target: Thyrotropin receptor (Homo sapiens) (UniProt P16473); experiment: qHTS assay to identify small molecule agonists of the thyroid stimulating hormone receptor (TSHR) signaling pathway (AID 1224843); note: nearly all actives have a fitted effect of over 45% in size
# How it was run: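 HEK293/TSHR, 800 cells/well; cpd 30 min RT; add cAMP-d2 + anti-cAMP-cryptate, 1 h RT; fluorescence read on plate reader. 15-pt titration, n=3.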
# [2] = qHTS assay to identify small molecule agonists of the hypoxia (HIF-1) signaling pathway - cell viability counter screen (AID 1224844); note: nearly all actives have a fitted effect of over 50% in size
# How it was run: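 CellTiter-Glo luminescence read-out, 30 min RT, taken in the same wells as the beta-lactamase HRE reporter assay; HRE-bla ME-180 cells, 0.5% dialyzed FBS, 17 hr compound treatment at 37C, 5% CO2.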
# [3] = qHTS assay to identify small molecule agonists of H2AX (AID 1224845; active = well fitted activation curve with a large enough effect in the signal ratio in the repeat runs, not every such curve was filed as active; the % refers to the signal ratio)
# How it was run: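 Wild-type CHO-K1 cells, plated overnight, exposed 3hr at 37C to 15 concentrations (0.76% DMSO final). Lysed, then HTRF anti-pH2AX (S139) cryptate and anti-H2AX-d2 antibodies, 24 hr room temperature; 665/620 nm emission read.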
# [4] = qHTS assay to identify small molecule agonists of the hypoxia (HIF-1) signaling pathway (AID 1224846; active = well fitted activation curve with a large enough effect in the signal ratio in the repeat runs, not every such curve was filed as active; the % refers to the signal ratio)
# How it was run: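 Beta-lactamase FRET read-out (CCF4-AM substrate) from ME-180 cells carrying an HRE-driven bla reporter, after 17 hrs compound exposure at 37C/5% CO2. Cells were seeded at 2,000 per well in 0.5% dialyzed FBS medium and preincubated 5 hrs.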
# [5] = qHTS assay to identify small molecule agonists of H2AX - cell viability counter screen (AID 1224847); note: top concentration of the series differs between compounds; nearly all actives have a fitted effect of over 30% in size
# How it was run: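 Cytotoxicity counter screen in wild-type CHO-K1 cells: a 3 hr compound treatment at 37C across 15 concentrations, followed by CellTiter-Glo luminescence to gauge viable cells.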
# [6] = qHTS assay to identify small molecule antagonists of the estrogen related receptor (ERR) signaling pathway from Tox21 library (AID 1224848; active = well fitted curve in the direction sought with a large enough effect in the repeat runs; an effect the other way counts as inactive or inconclusive; note: nearly all actives have a fitted effect of over 50% in size; note: potency is the fitted concentration of half-maximal effect)
# How it was run: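 Compounds dissolved in DMSO are pin-transferred onto ERR reporter cells (2,000 per well) that have settled for 6 h at 37 C. Plates then incubate 18 h at 37 C before ONE-Glo luciferase reagent and a luminescence read 30 min later.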
# [7] = qHTS assay to identify small molecule agonists of the estrogen related receptor (ERR) signaling pathway from Tox21 library (AID 1224849); conditions: ERR reporter cell line, ONE-Glo luciferase, 18 h; at 92.4 µM (top of the series) unless noted; note: nearly all actives have a fitted effect of over 15% in size
# How it was run: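 Luminescence readout (ONE-Glo, 30 min RT) after 18 h compound exposure at 37 C of NTP-supplied ERR reporter cells; cells were plated 6 h before compound addition by pin tool.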
# [8] = qHTS RealTime-Glo MT Cell Viability Assay in HepG2 cells - 24 hour (AID 1224867; active = well fitted curve in the direction sought with a large enough effect in the repeat runs; an effect the other way counts as inactive or inconclusive; note: nearly all actives have a fitted effect of over 50% in size)
# How it was run: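 Viability was tracked continuously by NanoLuc luminescence from prosubstrate reduced by living HepG2 cells, at successive time points over 40 h of compound exposure. Cells with reagent were preincubated 5 h at 37 °C before compound addition.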
# [9] = qHTS RealTime-Glo MT Cell Viability Assay in HEK293 cells - 32 hour (AID 1224868; active = well fitted curve in the direction sought with a large enough effect in the repeat runs; an effect the other way counts as inactive or inconclusive; note: top concentration of the series differs between compounds; nearly all actives have a fitted effect of over 50% in size)
# How it was run: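 Viability tracked continuously by luminescence as live cells reduce a prosubstrate for NanoLuc; HEK293 cells preincubated 5 h, compound-treated at 37 C, and read at 0, 8, 16, 24, 32 and 40 h.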
# [10] = A CellTox Green Cytotoxicity Assay to monitor cytotoxicity in HEK293 cells - 0 hour (AID 1224869; active = well fitted curve in the direction sought with a large enough effect in the repeat runs; an effect the other way counts as inactive or inconclusive; note: nearly all actives have a fitted effect of over 50% in size)
# How it was run: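 Read-out: fluorescence of a cell-impermeant cyanine dye staining DNA of dead cells, proportional to cytotoxicity. HEK293, 600 cells/well with reagent, compound (23 nL DMSO) added after 5 h; reads at 0, 8, 16, 24, 32, 40 h.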
# Chain of Thyrotropin receptor (Homo sapiens) (P16473 whole entry, looked up): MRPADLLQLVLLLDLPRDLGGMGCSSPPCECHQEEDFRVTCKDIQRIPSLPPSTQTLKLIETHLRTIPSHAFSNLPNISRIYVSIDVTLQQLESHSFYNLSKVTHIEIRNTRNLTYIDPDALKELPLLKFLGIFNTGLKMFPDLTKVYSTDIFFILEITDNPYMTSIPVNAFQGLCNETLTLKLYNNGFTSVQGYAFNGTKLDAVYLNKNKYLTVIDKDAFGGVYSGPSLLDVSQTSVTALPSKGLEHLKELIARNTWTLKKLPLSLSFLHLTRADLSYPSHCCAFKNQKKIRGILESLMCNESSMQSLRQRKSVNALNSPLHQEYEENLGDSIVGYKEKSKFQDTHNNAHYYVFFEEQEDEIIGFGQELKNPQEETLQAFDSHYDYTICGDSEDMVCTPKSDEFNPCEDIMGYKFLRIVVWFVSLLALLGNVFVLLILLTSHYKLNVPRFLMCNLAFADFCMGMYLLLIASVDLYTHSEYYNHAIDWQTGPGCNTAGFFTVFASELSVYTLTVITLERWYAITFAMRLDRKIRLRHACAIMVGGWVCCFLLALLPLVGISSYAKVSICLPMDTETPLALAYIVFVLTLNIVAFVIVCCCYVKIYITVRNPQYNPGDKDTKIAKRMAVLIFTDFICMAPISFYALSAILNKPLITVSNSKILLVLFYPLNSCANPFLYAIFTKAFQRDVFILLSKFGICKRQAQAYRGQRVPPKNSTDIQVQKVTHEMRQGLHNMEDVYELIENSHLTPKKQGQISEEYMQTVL
SMILES,outcome [1],Potency [2],outcome [3],outcome [4],Potency [5],Potency [6],"activity change, positive = activation [7]",outcome [8],Potency [9],Potency [10]
NCCNC(=O)c1ccc(Cl)cn1,inactive,inactive,inactive,inactive,inactive,inactive,-0.271% [at 42.5 µM],inactive,inactive,inactive
CCCCCC[C@@H](CCC)C(=O)O,inactive,inactive,inactive,inactive,inactive,,-23% [at 42.5 µM],inactive,inactive,inactive
CCCCCCCCCCCCCCC,inactive,inactive,inactive,inactive,inactive,inactive,4.59%,inactive,,inactive
CCn1c(=O)c2c(nc(/C=C/c3ccc(OC)c(OC)c3)n2C)n(CC)c1=O,inactive,inactive,inactive,inactive,inactive,21.1 µM (active),-35.7% [at 42.5 µM],inactive,,inactive
CCC(C)(C)C1CCC(OC)CC1 (stereo unspecified),inactive,inactive,inactive,inactive,inactive,inactive,-1.91%,inactive,inactive,inactive
CCCCCCCCN(C)CCCCCCCC,inactive,inactive,inactive,inactive,inactive,inactive,18.3%,inactive,,inactive
O=S(=O)(O)c1ccccc1O,inactive,inactive,inactive,inactive,inactive,inactive,-0.0376%,inactive,inactive,inactive
COC(=O)CCCCCCCCC(=O)OC,inactive,inactive,inactive,inactive,inactive,inactive,0.842%,inactive,,inactive
CCCCc1ccc2cccc(S(=O)(=O)O)c2c1,inactive,inactive,inactive,inactive,inactive,inactive,-0.296%,inactive,inactive,inactive
CCO[Si](C)(OCC)OCC,inactive,inactive,inactive,inactive,inactive,inactive,4.4%,inactive,inactive,inactive
O=c1[nH]c2ccccc2c(=O)n1CCCl,inactive,inactive,inactive,inactive,inactive,inactive,-3.42% [at 42.5 µM],inactive,inactive,inactive
COC(=O)[C@H]1[C@H]2C[C@@H]3c4[nH]c5cc(OC)ccc5c4CCN3C[C@H]2C[C@@H](OC(=O)COc2ccc(OC)cc2)[C@@H]1OC,inactive,inactive,inactive,inactive,inactive,inactive,-9.01% [at 42.5 µM],inactive,inactive,inactive
CC(C)(C)N(CCO)CCO,inactive,inactive,inactive,inactive,inactive,,,inactive,inactive,inactive
Cc1ccccc1Br,inactive,inactive,inactive,inactive,inactive,inactive,-0.692%,inactive,inactive,inactive
CCCCCCCCCCCCCCCCCC(=O)OCCCCCCCCCCCCCC(C)C,inactive,inactive,inactive,inactive,inactive,,,inactive,inactive,inactive
Cc1cc(C)cc(OCC2CNC(=O)O2)c1 (stereo unspecified),inactive,inactive,inactive,inactive,inactive,,,inactive,inactive,inactive
CC(=O)c1ccc(C)cc1,inactive,inactive,inactive,inactive,inactive,,,inactive,inactive,inactive
O=C1CC2(CCCC2)CC(=O)N1,inactive,inactive,inactive,inactive,inactive,,,inactive,inactive,inactive
NC(=O)CCCCC1CCSS1 (stereo unspecified),inactive,inactive,inactive,inactive,inactive,,,inactive,inactive,inactive
COc1cc(O)cc(O)c1,inactive,inactive,inactive,inactive,inactive,,,inactive,inactive,inactive
CCCCNc1ccccc1,inactive,inactive,inactive,inactive,inactive,,,inactive,inactive,inactive
CC1(C)OC(=O)Nc2ccc(Br)cc21,inactive,inactive,inactive,inactive,inactive,,,inactive,inactive,inactive
COCCOC(=O)CC#N,inactive,inactive,inactive,inactive,inactive,,,inactive,inactive,inactive
O=C(O)c1ccccc1-c1ccc(C(F)(F)F)cc1,inactive,inactive,inactive,inactive,inactive,,,inactive,inactive,inactive
Fc1ccccc1-c1ccccc1,inactive,inactive,inactive,inactive,inactive,,,inactive,inactive,inactive
